Consider 13 compounds from PubChem BioAssay (NCI).

Structures are written as SMILES. The panel holds about 83,000 compounds, 20% with a hit somewhere; the sample as a whole holds those more often.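 Note: values are percent growth. 100 is the growth of untreated cells, values between 100 and 0 indicate rising inhibition; between -100 and 0 indicates cell death.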 Values without a mark were called inactive. Calls of active or inactive are those of the source. The calls were made as follows: active = growth percent below 10; inactive = the rest.

Among the test systems are HCT-15 colon; HT29 colon; SNB-75 CNS; SNB-19 CNS; U251 CNS; PC-3 prostate; SK-MEL-5 melanoma; UACC-62 melanoma; LOX IMVI melanoma; SK-MEL-28 melanoma.
Common to all, as to assay: NCI-60 one-dose screen, 48 h (100 = growth as untreated, 0 = no growth, -100 = all killed)
Holding throughout (conditions): 10 µM unless noted

Consider `O=c1c2ccccc2c2nccn2c2cc(Cl)ccc12`, for which the growth with HCT-15 colon was 129%; in the assay with HT29 colon, 83.8%; in the assay with SNB-75 CNS, 73.3%; with SNB-19 CNS it was 119%; in the assay on U251 CNS it was 105%; in the assay on PC-3 prostate it was 72.5%. For the same compound, the growth in the assay on SK-MEL-5 melanoma was 72.6%; in the assay with UACC-62 melanoma it was 129%; with LOX IMVI melanoma, 95.4%; in the assay on SK-MEL-28 melanoma it was 96.8%.
For the compound `O=C(c1ccc(N2CCOCC2)cc1[N+](=O)[O-])N1CCOCC1`, the growth in the assay on HCT-15 colon is 96.2%; in the assay with HT29 colon it was 90.5%; in the assay on SNB-75 CNS, 31.8%; in the assay on SNB-19 CNS, 96.9%; in the assay on U251 CNS, 105%; in the assay with PC-3 prostate, 93.6%. In addition, the growth was 136% in the assay with SK-MEL-5 melanoma, 97% in the assay with UACC-62 melanoma, 98.3% with LOX IMVI melanoma and 96.9% with SK-MEL-28 melanoma.
With `CCN(CC)c1ccc(N=C2C=CC(=O)C=C2NC(C)=O)cc1`, the growth in the assay on HCT-15 colon is 90.3%; in the assay with HT29 colon, 104%; in the assay on SNB-75 CNS it was 96.7%; in the assay on SNB-19 CNS, 116%; in the assay with U251 CNS, 87.9%; in the assay with PC-3 prostate, 83.6%. Further, the growth is 88.5% in the assay with SK-MEL-5 melanoma, 93.2% with UACC-62 melanoma, 80.8% in the assay with LOX IMVI melanoma and 127% in the assay on SK-MEL-28 melanoma.
As to `Oc1c(Cl)cc(Oc2cc(Cl)c(O)c(CN3CCOCC3)c2)cc1CN1CCOCC1`, the growth was 82.1% in the assay with HCT-15 colon; 105% in the assay with HT29 colon; 88.1% in the assay on SNB-75 CNS; 86.2% in the assay on SNB-19 CNS; 96.9% with U251 CNS; 81% with PC-3 prostate. Further, the growth was 87.5% in the assay with SK-MEL-5 melanoma, 66.8% with UACC-62 melanoma, 83.3% in the assay on LOX IMVI melanoma and 126% with SK-MEL-28 melanoma.
Consider `CC[N+](CCCCCCCCCC[N+](CC)(c1ccccn1)c1ccccn1)(c1ccccn1)c1ccccn1`, for which the growth with HCT-15 colon is 58.6%; in the assay with HT29 colon, -34% (active); in the assay with SNB-75 CNS it was 6.81% (active); with SNB-19 CNS it was 13.3%; in the assay on U251 CNS it was 6.56% (active); with PC-3 prostate, 2.94% (active). In addition, the growth with SK-MEL-5 melanoma was -72.4% (active); with UACC-62 melanoma it was 0.363% (active); in the assay on LOX IMVI melanoma, -54.4% (active); with SK-MEL-28 melanoma it was 15.1%.
As for `O=C(C(=O)c1cc(Br)ccc1O)c1cc(Br)ccc1O`, the growth with HCT-15 colon is 54%; in the assay on HT29 colon, 93.7%; in the assay with SNB-75 CNS, 59.8%; in the assay with SNB-19 CNS, 37.9%; in the assay on U251 CNS, 43.6%; in the assay with PC-3 prostate it was 46.5%. Further, the growth was 14.7% in the assay with SK-MEL-5 melanoma, 11.7% in the assay with UACC-62 melanoma, 39.1% in the assay with LOX IMVI melanoma and 51.1% in the assay with SK-MEL-28 melanoma.
For `O=C(NN1C(=O)c2cc(C(=O)O)c(C(=O)O)cc2C1=O)c1ccncc1`, the growth is 103% in the assay with HCT-15 colon; 108% with HT29 colon; 145% in the assay on SNB-75 CNS; 106% in the assay with SNB-19 CNS; 100% in the assay with U251 CNS; 84.6% in the assay on PC-3 prostate. Also, the growth is 106% in the assay with SK-MEL-5 melanoma, 92.3% in the assay with UACC-62 melanoma, 109% in the assay with LOX IMVI melanoma and 94.2% with SK-MEL-28 melanoma.
For `c1ccc(N2c3nc4ccccc4cc3Sc3cc4ccccc4nc32)nc1`, the growth is 95.6% in the assay with HCT-15 colon; 104% in the assay on HT29 colon; 109% with SNB-75 CNS; 97.8% in the assay with SNB-19 CNS; 85.7% in the assay on U251 CNS; 72.5% with PC-3 prostate. Further, the growth in the assay on SK-MEL-5 melanoma is 91.3%; with UACC-62 melanoma, 78.4%; in the assay on LOX IMVI melanoma it was 84.1%; in the assay with SK-MEL-28 melanoma, 115%.
For `C[C@H]1C(=O)N2c3ccccc3[C@@]3(O)C[C@@H](n4cnc5ccccc5c4=O)C(=O)N1[C@@H]23`, the growth is 109% in the assay with HCT-15 colon; 120% in the assay with HT29 colon; 98.3% in the assay on SNB-75 CNS; 99.7% in the assay with SNB-19 CNS; 101% in the assay on U251 CNS; 95.6% with PC-3 prostate. In addition, the growth is 123% in the assay with SK-MEL-5 melanoma, 98.3% in the assay with UACC-62 melanoma, 97.7% in the assay with LOX IMVI melanoma and 100% in the assay with SK-MEL-28 melanoma.
On to `CCCCN1c2nc3ccccc3cc2Sc2cc3ccccc3nc21`, for which the growth in the assay with HCT-15 colon is 94.9%; with HT29 colon, 95.2%; with SNB-75 CNS, 107%; in the assay with SNB-19 CNS, 107%; in the assay on U251 CNS, 109%; in the assay on PC-3 prostate, 78.6%. In addition, the growth in the assay with SK-MEL-5 melanoma was 82.1%; in the assay with UACC-62 melanoma, 91.7%; with LOX IMVI melanoma, 103%; in the assay with SK-MEL-28 melanoma it was 116%.
Take `COc1ccc2cc(C3=CC(=O)CCC3)ccc2c1`: the growth with HCT-15 colon was 99.2%; with HT29 colon, 86.7%; in the assay on SNB-75 CNS, 95.1%; in the assay with SNB-19 CNS, 92.1%; in the assay on U251 CNS, 102%; in the assay on PC-3 prostate, 91.3%. In addition, the growth in the assay with SK-MEL-5 melanoma was 94.3%; in the assay with UACC-62 melanoma, 77.1%; with LOX IMVI melanoma it was 91.1%; in the assay on SK-MEL-28 melanoma, 115%.
`CCSCC1CC(O)(c2ccccc2)C(c2ccccc2)C(c2ccc(Cl)cc2)O1` (stereo not given): the growth in the assay on HCT-15 colon was 7.75% (active); in the assay with HT29 colon it was 13.5%; with SNB-75 CNS it was 59.4%; in the assay on SNB-19 CNS, 28.5%; in the assay with U251 CNS, 5.12% (active); in the assay on PC-3 prostate it was 4.66% (active). Further, the growth was -94.8% (active) in the assay on SK-MEL-5 melanoma, 0.0955% (active) in the assay with UACC-62 melanoma, -85.2% (active) in the assay with LOX IMVI melanoma and -18.7% (active) with SK-MEL-28 melanoma.
Regarding `Cn1cnc([N+](=O)[O-])c1Sc1nc(N)nc2nc[nH]c12`, the growth in the assay with HCT-15 colon is 50.3%; in the assay on HT29 colon, 47.2%; with SNB-75 CNS it was 31.3%; in the assay with SNB-19 CNS, 101%; with U251 CNS it was 63.6%; in the assay on PC-3 prostate, 56.2%. Moreover, the growth is 79.3% with SK-MEL-5 melanoma, 7.35% (active) with UACC-62 melanoma, 6.74% (active) with LOX IMVI melanoma and 84.4% with SK-MEL-28 melanoma.
